Results filed as inconclusive are left out. Entries that show only a call come without a potency. Unmarked numbers belong to inactive results. Active and inactive are the calls of the source. The call rests on the fitted dose curve; in most records, active means well fitted inhibition curve with a large enough effect; inconclusive means small, poorly fitted or top-dose-only effect; inactive means no such curve, though single readings can be large or run the other way.

The test is described as follows: NS1 protein of Zika virus - qHTS assay to identify small molecule inhibitors in human HEK 293 cells (AID 1347053). Further: nearly all actives have a fitted effect of over 55% in size. As to conditions: HEK293 ZIKV MR766 infection, NS1 TR-FRET, 24 h; series mostly up to 46.1 µM. The procedure, abridged: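 HEK 293; 20 h pre-culture, 37 C/5% CO2; cpd 1 h pre-infection; ZIKV MR766, MOI = 0.5, 24 h, 37 C; TR-FRET NS1 readout (two anti-NS1 Abs); norm. to no-virus vs infected.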
With `CNC(=O)CN(CCN(CCN(CC(=O)[O-])CC(=O)NC)CC(=O)[O-])CC(=O)[O-].O.[Gd+3]`, the Potency result is “inactive”.
As to `COCc1c(C(C)C)nc(C(C)C)c(/C=C/[C@@H](O)C[C@@H](O)CC(=O)O)c1-c1ccc(F)cc1`, the Potency result was “inactive”.
Still for that read-out and setting: next, `C[C@]12C=CC(=O)C=C1[C@@H](F)C[C@@H]1[C@@H]2[C@@H](O)C[C@@]2(C)[C@H]1CC[C@]2(O)C(=O)CO`: “inactive”; `CC(=O)[C@H]1CC[C@H]2[C@@H]3C[C@H](C)C4=CC(=O)CC[C@]4(C)[C@H]3[C@@H](O)C[C@]12C`: “inactive”; `COc1ccc(C2C(=O)c3ccccc3C2=O)cc1`: “inactive”.
Same read-out and setting: next, `Cc1ccccc1C(=O)Nc1ccc(C(=O)N2CCCC(N(C)C)c3ccccc32)cc1` (stereo not drawn): “inactive”.
`CCn1cc(C(=O)O)c(=O)c2cnc(N3CCCC3)nc21`: the activity change, negative = inhibition was -25.1% [at 9.2 µM].
With `CC(=O)N(O)CCCCCNC(=O)CCC(=O)N(O)CCCCCNC(=O)CCC(=O)N(O)CCCCCN`, the Potency entry is “inactive”.
Same read-out and setting: the result for `COc1ccc(OC)c(C(O)CNC(=O)CN)c1` (stereo not drawn) reads “inactive”; that for `CN1CCC[C@@H]1c1cccnc1`, “inactive”.
Same read-out and setting: next, `CC(=O)OCC(=O)[C@@]12OC(C)(C)O[C@@H]1C[C@H]1[C@@H]3C[C@H](F)C4=CC(=O)C=C[C@]4(C)[C@@]3(F)[C@@H](O)C[C@@]12C`: “inactive”; `Cc1cc2c(cc1CC(=O)c1sccc1S(=O)(=O)Nc1onc(C)c1Cl)OCO2`: “inactive”.
On the same count and under the same terms, the result for `CC(C)(C)NC(=O)[C@@H]1CN(Cc2cccnc2)CCN1C[C@@H](O)C[C@@H](Cc1ccccc1)C(=O)N[C@H]1c2ccccc2C[C@H]1O` reads “inactive”.

(Values after PubChem BioAssay (NCATS).)
